# Results taken from PMC5540273 (PLoS ONE, 2017).
# “And” between values parts separate entries of the source, which are not always exact repeats. Identical values can stand only once. Like-named read-outs stand apart in the source and are kept apart here.
# Experiments:
# VPS34 = test system: T1, VPS34; conditions: concentration: 1 μM, replicates: in singlicate, n = 1
# T1 construct: gene PIK3C3
# VRK2 = conditions: concentration: 1 μM, replicates: in singlicate; n = 1
# WEE1 = conditions: concentration: 1 μM, replicates: in singlicate; n = 1
# WEE2 = conditions: concentration: 1 μM, replicates: in singlicate, n = 1
# WNK1 = conditions: concentration: 1 μM, replicates: in singlicate, n = 1
# WNK2 = conditions: concentration: 1 μM, replicates: in singlicate; n = 1
# WNK3 = conditions: concentration: 1 μM, replicates: in singlicate, n = 1
# WNK4 = conditions: concentration: 1 μM, replicates: in singlicate, n = 1
# YANK1 = test system: T2, YANK1; conditions: concentration: 1 μM, replicates: in singlicate, n = 1
# T2 construct: gene STK32A
# YANK2 = test system: T3, YANK2; conditions: concentration: 1 μM, replicates: in singlicate, n = 1
# T3 construct: gene STK32B
# YANK3 = test system: T4, YANK3; conditions: concentration: 1 μM, replicates: in singlicate, n = 1
# T4 construct: gene STK32C
# YES = test system: T5, YES; conditions: concentration: 1 μM, replicates: in singlicate, n = 1
# T5 construct: gene YES1
# YSK1 = test system: T6, YSK1; conditions: concentration: 1 μM, replicates: in singlicate, n = 1
# T6 construct: gene STK25
# YSK4 = test system: T7, YSK4; conditions: concentration: 1 μM, replicates: in singlicate, n = 1
# T7 construct: gene MAP3K19
# ZAK = conditions: concentration: 1 μM, replicates: in singlicate, n = 1
# ZAP70 = conditions: concentration: 1 μM, replicates: in singlicate, n = 1
# p38-alpha = test system: T8, p38-alpha; conditions: concentration: 1 μM, replicates: in singlicate; n = 1
# T8 construct: gene MAPK14
# p38-beta = test system: T9, p38-beta; conditions: concentration: 1 μM, replicates: in singlicate; n = 1
# T9 construct: gene MAPK11
# p38-delta = conditions: concentration: 1 μM, replicates: in singlicate, n = 1
# p38-gamma = test system: T10, p38-gamma; conditions: concentration: 1 μM, replicates: in singlicate, n = 1
# T10 construct: gene MAPK12
# 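Note: KINOMEscan kinase panel screen.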
compound,measurement,setting,value
O=C(NCCNc1ccnc(Nc2ccc(F)cc2)n1)Nc1ccccc1F [GSK1379880],%Inh,VPS34,0%
same,%Inh,VRK2,0%
same,%Inh,WEE1,13%
same,%Inh,WEE2,3%
same,%Inh,WNK1,0%
same,%Inh,WNK2,0%
same,%Inh,WNK3,4%
same,%Inh,WNK4,41%
same,%Inh,YANK1,2%
same,%Inh,YANK2,0%
same,%Inh,YANK3,0%
same,%Inh,YES,9%
same,%Inh,YSK1,0%
same,%Inh,YSK4,26%
same,%Inh,ZAK,0%
same,%Inh,ZAP70,0%
same,%Inh,p38-alpha,0%
same,%Inh,p38-beta,0%
same,%Inh,p38-delta,52%
same,%Inh,p38-gamma,0%
O=c1cc(N2CCOCC2)nc2n(Cc3cccc4ccccc34)ccn12 [GSK2333389],%Inh,VPS34,98%
same,%Inh,VRK2,0%
same,%Inh,WEE1,13%
same,%Inh,WEE2,12%
same,%Inh,WNK1,2%
same,%Inh,WNK2,0%
same,%Inh,WNK3,0%
same,%Inh,WNK4,0%
same,%Inh,YANK1,1%
same,%Inh,YANK2,0%
same,%Inh,YANK3,38%
same,%Inh,YES,2%
same,%Inh,YSK1,0%
same,%Inh,YSK4,15%
same,%Inh,ZAK,3%
same,%Inh,ZAP70,0%
same,%Inh,p38-alpha,0%
same,%Inh,p38-beta,0%
same,%Inh,p38-delta,16%
same,%Inh,p38-gamma,0%
O=C1Cc2cc(Nc3nc(NCc4cccc(S(=O)(=O)C(F)(F)F)c4)ncc3C(F)(F)F)ccc2N1,%Inh,VPS34,0%
same,%Inh,VRK2,23%
same,%Inh,WEE1,0%
same,%Inh,WEE2,0%
same,%Inh,WNK1,0%
same,%Inh,WNK2,6%
same,%Inh,WNK3,0%
same,%Inh,WNK4,0%
same,%Inh,YANK1,0%
same,%Inh,YANK2,0%
same,%Inh,YANK3,0%
same,%Inh,YES,8%
same,%Inh,YSK1,10%
same,%Inh,YSK4,25%
same,%Inh,ZAK,1%
same,%Inh,ZAP70,9%
same,%Inh,p38-alpha,22%
same,%Inh,p38-beta,0%
same,%Inh,p38-delta,15%
same,%Inh,p38-gamma,0%
COCCNC(=O)c1ccc(-c2cc(C(=O)NC3CC3)cc(F)c2C)cc1 [GW868318],%Inh,VPS34,9%
same,%Inh,VRK2,37%
same,%Inh,WEE1,3%
same,%Inh,WEE2,5%
same,%Inh,WNK1,31%
same,%Inh,WNK2,0%
same,%Inh,WNK3,23%
same,%Inh,WNK4,21%
same,%Inh,YANK1,1%
same,%Inh,YANK2,25%
same,%Inh,YANK3,22%
same,%Inh,YES,4%
same,%Inh,YSK1,0%
same,%Inh,YSK4,33%
same,%Inh,ZAK,23%
same,%Inh,ZAP70,0%
same,%Inh,p38-alpha,100%
same,%Inh,p38-beta,94%
same,%Inh,p38-delta,0%
same,%Inh,p38-gamma,29%
O=C(Nc1cccc(-c2nn3ncccc3c2-c2ccnc(Nc3cccc(C(F)(F)F)c3)n2)c1)c1c(F)cccc1F [GSK299495],%Inh,VPS34,0%
same,%Inh,VRK2,20%
same,%Inh,WEE1,2%
same,%Inh,WEE2,24%
same,%Inh,WNK1,15%
same,%Inh,WNK2,0%
same,%Inh,WNK3,44%
same,%Inh,WNK4,27%
same,%Inh,YANK1,0%
same,%Inh,YANK2,15%
same,%Inh,YANK3,10%
same,%Inh,YES,98.7%
same,%Inh,YSK1,0%
same,%Inh,YSK4,33%
same,%Inh,ZAK,87%
same,%Inh,ZAP70,51%
same,%Inh,p38-alpha,43%
same,%Inh,p38-beta,24%
same,%Inh,p38-delta,53%
same,%Inh,p38-gamma,13%
COc1ccc(S(=O)(=O)NC2CCN(c3cc(C)nc(Nc4cccc(C#N)c4)n3)CC2)cc1.O=C(O)C(F)(F)F [GSK1653539],%Inh,VPS34,0%
same,%Inh,VRK2,0%
same,%Inh,WEE1,17%
same,%Inh,WEE2,6%
same,%Inh,WNK1,15%
same,%Inh,WNK2,0%
same,%Inh,WNK3,38%
same,%Inh,WNK4,12%
same,%Inh,YANK1,4%
same,%Inh,YANK2,0%
same,%Inh,YANK3,0%
same,%Inh,YES,4%
same,%Inh,YSK1,20%
same,%Inh,YSK4,0%
same,%Inh,ZAK,0%
same,%Inh,ZAP70,0%
same,%Inh,p38-alpha,9%
same,%Inh,p38-beta,0%
same,%Inh,p38-delta,28%
same,%Inh,p38-gamma,0%
Cn1cc(-c2ccc3c(c2)CCN3C(=O)Cc2ccccc2Cl)c2c(N)ncnc21 [GSK2608885],%Inh,VPS34,0%
same,%Inh,VRK2,0%
same,%Inh,WEE1,0%
same,%Inh,WEE2,0%
same,%Inh,WNK1,0%
same,%Inh,WNK2,17%
same,%Inh,WNK3,6%
same,%Inh,WNK4,25%
same,%Inh,YANK1,32%
same,%Inh,YANK2,84%
same,%Inh,YANK3,23%
same,%Inh,YES,99.7%
same,%Inh,YSK1,20%
same,%Inh,YSK4,0%
same,%Inh,ZAK,97.9%
same,%Inh,ZAP70,0%
same,%Inh,p38-alpha,99.9%
same,%Inh,p38-beta,99.5%
same,%Inh,p38-delta,26%
same,%Inh,p38-gamma,20%
N#Cc1c(N2CCOCC2)sc(-c2ccn[nH]2)c1-c1ccc(Cl)cc1,%Inh,VPS34,86%
same,%Inh,VRK2,35%
same,%Inh,WEE1,0%
same,%Inh,WEE2,0%
same,%Inh,WNK1,0%
same,%Inh,WNK2,4%
same,%Inh,WNK3,14%
same,%Inh,WNK4,34%
same,%Inh,YANK1,0%
same,%Inh,YANK2,0%
same,%Inh,YANK3,16%
same,%Inh,YES,7%
same,%Inh,YSK1,0%
same,%Inh,YSK4,28%
same,%Inh,ZAK,0%
same,%Inh,ZAP70,0%
same,%Inh,p38-alpha,7%
same,%Inh,p38-beta,14%
same,%Inh,p38-delta,0%
same,%Inh,p38-gamma,6%
O=c1cc(N2CCOCC2)nc2n(Cc3cccc(Cl)c3Cl)c(C3CC3)nn12 [GSK2358994],%Inh,VPS34,100%
same,%Inh,VRK2,0%
same,%Inh,WEE1,0%
same,%Inh,WEE2,0%
same,%Inh,WNK1,0%
same,%Inh,WNK2,0%
same,%Inh,WNK3,0%
same,%Inh,WNK4,0%
same,%Inh,YANK1,0%
same,%Inh,YANK2,0%
same,%Inh,YANK3,0%
same,%Inh,YES,9%
same,%Inh,YSK1,0%
same,%Inh,YSK4,0%
same,%Inh,ZAK,12%
same,%Inh,ZAP70,10%
same,%Inh,p38-alpha,0%
same,%Inh,p38-beta,8%
same,%Inh,p38-delta,4%
same,%Inh,p38-gamma,23%
NS(=O)(=O)c1cccc(-c2ccc3nccc(-c4cccc(S(N)(=O)=O)c4)c3c2)c1 [GW867253],%Inh,VPS34,78%
same,%Inh,VRK2,12%
same,%Inh,WEE1,0%
same,%Inh,WEE2,0%
same,%Inh,WNK1,7%
same,%Inh,WNK2,0%
same,%Inh,WNK3,0%
same,%Inh,WNK4,0%
same,%Inh,YANK1,0%
same,%Inh,YANK2,0%
same,%Inh,YANK3,0%
same,%Inh,YES,0%
same,%Inh,YSK1,0%
same,%Inh,YSK4,26%
same,%Inh,ZAK,2%
same,%Inh,ZAP70,12%
same,%Inh,p38-alpha,1%
same,%Inh,p38-beta,3%
same,%Inh,p38-delta,0%
same,%Inh,p38-gamma,0%
CSc1ccc(-c2cc3ncnc(SCC(=O)O)c3s2)cc1,%Inh,VPS34,31%
same,%Inh,VRK2,0%
same,%Inh,WEE1,0%
same,%Inh,WEE2,15%
same,%Inh,WNK1,0%
same,%Inh,WNK2,0%
same,%Inh,WNK3,0%
same,%Inh,WNK4,0%
same,%Inh,YANK1,0%
same,%Inh,YANK2,0%
same,%Inh,YANK3,0%
same,%Inh,YES,0%
same,%Inh,YSK1,0%
same,%Inh,YSK4,7%
same,%Inh,ZAK,0%
same,%Inh,ZAP70,0%
same,%Inh,p38-alpha,0%
same,%Inh,p38-beta,0%
same,%Inh,p38-delta,34%
same,%Inh,p38-gamma,5%
Cc1c(Cn2c(C)nn3c(=O)cc(N4CCOC(C)C4)nc23)cccc1C(F)(F)F (stereo not drawn) [GSK2344444],%Inh,VPS34,48%
same,%Inh,VRK2,0%
same,%Inh,WEE1,10%
same,%Inh,WEE2,0%
same,%Inh,WNK1,4%
same,%Inh,WNK2,0%
same,%Inh,WNK3,2%
same,%Inh,WNK4,0%
same,%Inh,YANK1,0%
same,%Inh,YANK2,0%
same,%Inh,YANK3,13%
same,%Inh,YES,3%
same,%Inh,YSK1,0%
same,%Inh,YSK4,9%
same,%Inh,ZAK,0%
same,%Inh,ZAP70,0%
same,%Inh,p38-alpha,0%
same,%Inh,p38-beta,0%
same,%Inh,p38-delta,17%
same,%Inh,p38-gamma,0%
Nc1nc(-c2ccc3c(N)n[nH]c3c2)cc(N2CCCC2)n1 [GSK2227430],%Inh,VPS34,0%
same,%Inh,VRK2,0%
same,%Inh,WEE1,35%
same,%Inh,WEE2,0%
same,%Inh,WNK1,0%
same,%Inh,WNK2,0%
same,%Inh,WNK3,8%
same,%Inh,WNK4,0%
same,%Inh,YANK1,0%
same,%Inh,YANK2,0%
same,%Inh,YANK3,0%
same,%Inh,YES,0%
same,%Inh,YSK1,9%
same,%Inh,YSK4,36%
same,%Inh,ZAK,0%
same,%Inh,ZAP70,0%
same,%Inh,p38-alpha,0%
same,%Inh,p38-beta,0%
same,%Inh,p38-delta,25%
same,%Inh,p38-gamma,0%
Cl.Cl.Cl.Fc1ccc(-c2ncn(C3CCNCC3)c2-c2ccnc(Nc3ccccc3)n2)cc1 [SB-238039],%Inh,VPS34; 1 µM,44% and 8%
same,%Inh,VRK2,100%
same,%Inh,WEE1,0%
same,%Inh,WEE2; 1 µM,0% and 24%
same,%Inh,WNK1; 1 µM,30% and 0%
same,%Inh,WNK2,0%
same,%Inh,WNK3; 1 µM,26% and 0%
same,%Inh,WNK4; 1 µM,30% and 0%
same,%Inh,YANK1; 1 µM,95.6% and 93.7%
same,%Inh,YANK2; 1 µM,94.1% and 88%
same,%Inh,YANK3; 1 µM,58% and 48%
same,%Inh,YES; 1 µM,22% and 26%
same,%Inh,YSK1; 1 µM,10% and 0%
same,%Inh,YSK4; 1 µM,39% and 0%
same,%Inh,ZAK; 1 µM,11% and 0%
same,%Inh,ZAP70; 1 µM,12% and 14%
same,%Inh,p38-alpha,100%
same,%Inh,p38-beta,100%
same,%Inh,p38-delta; 1 µM,98.6% and 99.7%
same,%Inh,p38-gamma; 1 µM,93.1% and 100%
Cc1cccc(-c2nc(-c3ccc(S(C)(=O)=O)cc3)sc2-c2ccncc2)c1,%Inh,VPS34,12%
same,%Inh,VRK2,0%
same,%Inh,WEE1,0%
same,%Inh,WEE2,7%
same,%Inh,WNK1,0%
same,%Inh,WNK2,0%
same,%Inh,WNK3,0%
same,%Inh,WNK4,0%
same,%Inh,YANK1,0%
same,%Inh,YANK2,23%
same,%Inh,YANK3,23%
same,%Inh,YES,0%
same,%Inh,YSK1,18%
same,%Inh,YSK4,9%
same,%Inh,ZAK,30%
same,%Inh,ZAP70,0%
same,%Inh,p38-alpha,92.4%
same,%Inh,p38-beta,0%
same,%Inh,p38-delta,19%
same,%Inh,p38-gamma,12%
